# Results filed as inconclusive are left out. Active and inactive are the calls of the source. Unless noted, no stated cut-off is given here; in the data, active means inhibition above about 80%; inactive means the rest. Numbered stars: 1 amine (or outer) side, 2 acyl side, 3 side chain; on linkers, the order of the positions; unused ones are H or OH. Bridge positions count the residues as written; N and C are the ends. Square brackets hold non-standard residues; d marks the D form. Peptide text beside a SMILES is read from it. I, II: the chains in the order shown. Actinocin(9to1) = Cc1c2oc3c(C)ccc(C(=O)[*:1])c3nc-2c(C(=O)[*:2])c(N)c1=O; NMeV = CN[CH](C(=O)O)C(C)C; Sar = CNCC(=O)O
# Legend:
# [1] = differential killing of epithelial or mesenchymal cells, primary screen, imaging, PC-3E GFP, TEM4-18 mCherry, co-culture (AID 1345086;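 active means compounds killing one labelled cell type while sparing the other, by normalised counts and ratio limits, not self-fluorescent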;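 on all read-outs here: cells exposed to compound for 72 h before imaging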;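 on red/green cell ratio (normalised): normalised mesenchymal count divided by normalised epithelial count so high means epithelial killing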); conditions: imaging cell counts, at 1 µM; for red/green cell ratio (normalised): actives lie on both sides, counts scaled to control wells, 1 = unselective
# [2] = growth inhibition of DIPG glioma cells, dose response, cell-based, SU-DIPG-XVII, MIPE5.0, CellTiter-Glo, qHTS (AID 1347060; cut-off not given, nearly all actives have AC50 up to about 26 µM;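 on AC50: cells exposed to compound for 48 hours before viability readout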); conditions: SU-DIPG-XVII viability, CellTiter-Glo ATP luminescence
# [3] = growth inhibition of DIPG glioma cells, dose response, cell-based, JHH-DIPG-1, MIPE4.0, CellTiter-Glo, qHTS (AID 1347062; cut-off not given, nearly all actives have AC50 up to about 27 µM); conditions: JHH-DIPG-1 viability, CellTiter-Glo ATP luminescence
# [4] = SU-DIPG-XXV glioma cell viability, MIPE5.0 library, qHTS (AID 1347068; cut-off not given, nearly all actives have IC50 up to about 30 µM;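 on IC50: cells exposed to compound for 48 hours before viability readout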)
# [5] = LFS_MB_P medulloblastoma growth inhibition, cell-based, chromothripsis tumors, cisplatin or BGB combos (AID 1671449); conditions: LFS_MB_P medulloblastoma cells;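 further: cells exposed for 96 hours; 0% = vehicle DMSO and 100% = killing by high DMSO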
# [6] = HDN33 neuroblastoma growth inhibition, cell-based, chromothripsis tumors, cisplatin or BGB combos (AID 1671450); conditions: HDN33 neuroblastoma cells, stronger effect = higher value;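 further: cells exposed to compound for four days; 0% = vehicle DMSO and 100% = cell killing by high DMSO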
# [7] = ICB984 medulloblastoma cell growth inhibition, synergistic combos for chromothripsis tumors, cisplatin or BGB combos (AID 1671451; call rule not given here;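 further: cells exposed for 96 hours before readout; 0% = vehicle DMSO and 100% = killing by high DMSO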); conditions: ICB984 medulloblastoma cells, drug combinations, stronger effect = higher value
# [8] = LFS_MB_1R medulloblastoma cell growth inhibition, synergistic combos for chromothripsis tumors, cisplatin or BGB combos (AID 1671452); conditions: LFS_MB_1R medulloblastoma cells, stronger effect = higher value;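 further: cells exposed for 96 hours before readout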
# [9] = HTB85 osteosarcoma cell growth inhibition, synergistic combos for chromothripsis tumors, BGB or cisplatin IC20 combos (AID 1671453); conditions: HTB85 osteosarcoma cells, drug combinations, stronger effect = higher value;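 further: cells exposed for 96 hours before readout; 0% = vehicle DMSO and 100% = high DMSO killing control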
# [10] = CRL2098 osteosarcoma cell growth inhibition, synergistic combos for chromothripsis tumors, BGB or cisplatin IC20 combos (AID 1671454); conditions: CRL2098 osteosarcoma cells, drug combinations, stronger effect = higher value;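 further: cells exposed for 96 h before readout; 0% = vehicle DMSO and 100% = killing by high DMSO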
# [11] = HD-MB03 medulloblastoma cell growth inhibition, synergistic combos for chromothripsis tumors, BGB or cisplatin IC20 combos (AID 1671455; in the data active means inhibition above about 83%;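 further: 0% = vehicle DMSO and 100% = high DMSO as cytotoxic control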); conditions: HD-MB03 medulloblastoma cells, stronger effect = higher value
# [12] = UWB1.289 ovarian carcinoma cell growth inhibition, synergistic combos for chromothripsis tumors, BGB or cisplatin combos (AID 1671456); conditions: UWB1.289 ovarian carcinoma cells, stronger effect = higher value;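 further: cells exposed to compound for four days; 0% = vehicle DMSO and 100% = killing by high DMSO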
# [13] = LFS_MB_2R medulloblastoma cell growth inhibition, synergistic combos for chromothripsis tumors, cisplatin combos (AID 1671457); conditions: LFS_MB_2R medulloblastoma cells, stronger effect = higher value;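 further: cells exposed to compound for four days before readout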
# [14] = MDA-MB-436 breast carcinoma cell growth inhibition, synergistic combos for chromothripsis tumors, BGB or cisplatin combos (AID 1671458; call rule not given here;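 further: cells exposed for 96 hours; 0% = vehicle DMSO and 100% = killing by high DMSO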); conditions: MDA-MB-436 breast carcinoma growth inhibition, drug combinations, stronger effect = higher value
# [15] = UWB1.289_BRCA1 ovarian cancer growth, cell-based, BGB or cisplatin combinations (AID 1671459); conditions: UWB1.289 BRCA1 ovarian carcinoma, drug combinations, stronger effect = higher value
# [16] = human astrocyte viability loss, single and combined drugs, cytotoxicity control for chromothriptic childhood tumor combination screen, cell-based, BGB or cisplatin IC20 combos (AID 1671460); conditions: Human astrocytes, drug combinations, stronger effect = higher value;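 further: cells exposed to compounds for 96 hours before viability readout; 0% = vehicle and 100% = killing control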
# [17] = growth inhibition of BT084 medulloblastoma cells, cell-based, ICGC_MB145, cisplatin and BGB IC40 combos (AID 1671461); conditions: drug combinations, stronger effect = higher value;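 further: cells exposed to drugs for 96 hours; 0% = vehicle DMSO and 100% = high DMSO full killing control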
# [18] = growth inhibition of RCMB18 medulloblastoma cells, cell-based, cisplatin and BGB IC40 combos (AID 1671462); conditions: stronger effect = higher value;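 further: cells exposed to compound for four days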
# [19] = growth inhibition of CRL1545 osteosarcoma cells, cell-based, cisplatin and BGB IC20 combos (AID 1671464); conditions: stronger effect = higher value;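 further: cells exposed to compound for 96 hours before readout; 0% = vehicle DMSO and 100% = high DMSO killing control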
# [20] = measured here: epithelial PC-3E GFP cell survival
# [21] = measured here: mesenchymal TEM4-18 mCherry cell survival
# [22] = measured here: combination with BGB IC40, at 0.05 µM
# [23] = measured here: with BGB IC20 combination, at 0.5 µM
# [24] = measured here: with cisplatin IC20 combination, at 0.5 µM
# [25] = measured here: combination with cisplatin, at 0.5 µM
# [26] = measured here: combination with cisplatin, at 5 µM
smiles,measurement,setting,value
C[n+]1ccccc1C=NO,red/green cell ratio (normalised),[1],1.01 (inactive)
same,normalised cell number,[1]; [20],1
same,normalised cell number,[1]; [21],1.02
CCCc1nc(C(C)(C)O)c(C(=O)O)n1Cc1ccc(-c2ccccc2-c2nn[nH]n2)cc1,red/green cell ratio (normalised),[1],1.01 (inactive)
same,normalised cell number,[1]; [20],1.21
same,normalised cell number,[1]; [21],1.22
same,outcome,[2],inactive
same,outcome,[3],inactive
same,outcome,[4],inactive
"Cc1c2oc3c(C)ccc(C(=O)NC4C(=O)NC(C(C)C)C(=O)N5CCCC5C(=O)N(C)CC(=O)N(C)C(C(C)C)C(=O)OC4C)c3nc-2c(C(=O)NC2C(=O)NC(C(C)C)C(=O)N3CCCC3C(=O)N(C)CC(=O)N(C)C(C(C)C)C(=O)OC2C)c(N)c1=O (stereo not given) (I: TVP[Sar][NMeV] / II: TVP[Sar][NMeV]; ester I:1-I:C, II:1-II:C; linker I:N-II:N via Actinocin(9to1); configuration not given here)",AC50,[2],4.07 nM (active)
same,outcome,[3],inactive
same,IC50,[4],72.3 nM (active)
CO[C@H]1/C=C/O[C@@]2(C)Oc3c(C)c(O)c4c(O)c(c(C=NN5CCN(C)CC5)c(O)c4c3C2=O)NC(=O)/C(C)=C\C=C\[C@H](C)[C@H](O)[C@@H](C)[C@@H](O)[C@@H](C)[C@H](OC(C)=O)[C@@H]1C,inhibition,"[5]; at 0.5 µM, stronger effect = higher value",-11% (inactive)
same,inhibition,"[5]; measured here: combination with BGB IC20, at 0.005 µM",-12.4%
same,inhibition,"[5]; measured here: combination with BGB IC40, at 0.005 µM",-11.3%
same,inhibition,[5]; [22],7.63%
same,inhibition,"[5]; measured here: combination with cisplatin, at 0.5 µM, stronger effect = higher value",-13.1%
same,inhibition,"[5]; measured here: combination with cisplatin, at 5 µM, stronger effect = higher value",25%
same,inhibition,"[6]; BGB combo, at 5 µM",2%
same,inhibition,[6]; at 0.5 µM,2.94% (inactive)
same,inhibition,"[6]; cisplatin combo, at 5 µM",-6.32%
same,inhibition,[6]; [23],7.7%
same,inhibition,[6]; [24],10.2%
same,inhibition,"[6]; single agent, at 5 µM",0.074%
same,inhibition,"[7]; BGB IC20 combo, at 0.005 µM",6.74%
same,inhibition,"[7]; BGB IC40 combo, at 0.005 µM",-7.18%
same,inhibition,"[7]; BGB IC40 combo, at 0.05 µM",33.5%
same,inhibition,[7]; at 0.5 µM,-10.8% (inactive)
same,inhibition,"[7]; cisplatin combo, at 0.05 µM",33.5%
same,inhibition,"[7]; cisplatin combo, at 0.5 µM",-9.79%
same,inhibition,"[7]; cisplatin combo, at 5 µM",-23.1%
same,inhibition,"[7]; measured here: 5 uM single agent, at 5 µM",-0.291%
same,inhibition,[8]; at 0.5 µM,-13.7% (inactive)
same,inhibition,[8]; [22],-25.4%
same,inhibition,[8]; [25],34.7%
same,inhibition,[8]; [26],6.61%
same,inhibition,[9]; at 0.5 µM,-9.22% (inactive)
same,inhibition,"[9]; measured here: with BGB IC20, at 0.5 µM",-34.1%
same,inhibition,"[9]; measured here: with BGB IC20, at 5 µM",19.8%
same,inhibition,"[9]; measured here: with cisplatin IC20, at 0.5 µM",-3.74%
same,inhibition,"[9]; measured here: with cisplatin IC20, at 5 µM",32.8%
same,inhibition,"[9]; single agent, at 5 µM",32.5%
same,inhibition,[10]; at 0.5 µM,-28.2% (inactive)
same,inhibition,"[10]; measured here: combination with BGB at IC20, at 0.5 µM",-20.5%
same,inhibition,"[10]; measured here: combination with cisplatin at IC20, at 0.5 µM",-57.4%
same,inhibition,[11]; at 0.5 µM,-2.23% (inactive)
same,inhibition,"[11]; measured here: combo with BGB at IC20, at 0.5 µM",-1.06%
same,inhibition,"[11]; measured here: combo with cisplatin at IC20, at 0.5 µM",-3.79%
same,inhibition,[12]; at 0.5 µM,6.08% (inactive)
same,inhibition,"[12]; measured here: inhibition with BGB combination, at 0.05 µM",0.522%
same,inhibition,"[12]; measured here: inhibition with cisplatin combination, at 0.05 µM",-2.06%
same,inhibition,[13]; at 0.5 µM,-16.1% (inactive)
same,inhibition,[13]; [25],-10.3%
same,inhibition,[13]; [26],19.4%
same,inhibition,[14]; at 0.5 µM,-11.2% (inactive)
same,inhibition,"[14]; measured here: BGB combination, at 0.5 µM",-8.37%
same,inhibition,"[14]; measured here: BGB combination, at 5 µM",1.85%
same,inhibition,"[14]; measured here: cisplatin combination, at 0.5 µM",-22.5%
same,inhibition,"[14]; measured here: cisplatin combination, at 5 µM",4.56%
same,inhibition,"[15]; BGB combination, concentration series, at 5 µM",33.9%
same,inhibition,[15]; at 0.5 µM,4.15% (inactive)
same,inhibition,"[15]; cisplatin combination, concentration series, at 5 µM",22%
same,inhibition,[16]; at 0.5 µM,-6.54% (inactive)
same,inhibition,"[16]; measured here: combo with BGB IC20, at 0.5 µM",-11%
same,inhibition,"[16]; measured here: combo with cisplatin IC20, at 0.5 µM",-7.29%
same,inhibition,[17]; at 0.5 µM,-5.85% (inactive)
same,inhibition,"[17]; cisplatin combination, at 0.5 µM",-3.4%
same,inhibition,"[17]; cisplatin combination, at 5 µM",-36.2%
same,inhibition,"[17]; measured here: BGB IC40 combination 0.05 uM, at 0.05 µM",-6.21%
same,inhibition,"[17]; single agent, at 5 µM",-1.11%
same,inhibition,[18]; at 0.5 µM,-18.2% (inactive)
same,inhibition,"[18]; cisplatin combo, at 5 µM",4.58%
same,inhibition,"[18]; measured here: BGB IC40 combination, at 0.05 µM",-7.26%
same,inhibition,[18]; [25],-16%
same,inhibition,"[18]; single agent, at 5 µM",-21.9%
same,inhibition,[19]; at 0.5 µM,-32.1% (inactive)
same,inhibition,[19]; [23],-8.55%
same,inhibition,[19]; [24],-44%
same,inhibition,"[19]; single agent, at 0.05 µM",6.37%
same,inhibition,"[19]; single agent, at 5 µM",27.5%
